Experimental data from PubChem BioAssay.
Active and inactive are the calls of the source.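 Rule for the calls, unless noted: active = visual image review flags a hit and inhibition of aggregation exceeds 20%; inconclusive = visual hit but inhibition at or below 20%; inactive = no hit on visual image review.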

Test: inhibitors of TNFa-induced NFkB p65 translocation, primary screen, imaging, HUVEC, MLSMR starter and 10KST1 sets (AID 438;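 active = inhibition above 20% together with a positive visual image hit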;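 note: compound added about 3h40 before a 20 min TNFalpha stimulation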;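 for inhibition: signal is the nuclear over cytoplasmic p65 intensity ratio per well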)
Settings: HUVEC TNFa-induced p65 nuclear translocation; cell count: measured here: nuclei count (cytotoxicity indicator), at 2.08 µM; inhibition: at 2 µM, stronger effect = higher value, 0% TNFa-plus-vehicle, 100% no-TNFa wells

SMILES	cell count	inhibition
Cc1ccc(C(=O)NC(Cc2c[nH]c3ccccc23)C(=O)O)o1 (stereo not given)	507	4.3% (inactive)
N/C(=N/O)c1nc(N2CCCC2)nc(N(c2ccccc2)c2ccccc2)n1	371	0.4% (inactive)
COC(=O)c1nnn(-c2ccccc2)c1N	314	10.6% (inactive)
CCOC(=O)c1cc2c(=O)n3cccc(C)c3nc2n(CC2CCCO2)c1=NC(C)=O (stereo not given)	435	28.2% (inactive)
CCOC(=O)Nc1cc(OC)c(OC)cc1Cc1nccc2cc(OC)c(OC)cc12	444	-1.8% (inactive)
CCN(CC)S(=O)(=O)c1ccc(Br)c(OC)c1	374	4.5% (inactive)
CCOc1ccc2nc(SCc3ccc(C(=O)OC)o3)[nH]c2c1	335	15.9% (inactive)
Nc1nc2n(n1)C(c1cccc(Br)c1)CC(c1ccc(F)cc1)N2 (stereo not given)	886	-6.1% (inactive)
CCc1[nH]nc2c1C1(CCN(C(=O)OCc3ccccc3)CC1)C(C#N)=C(N)O2	823	0.6% (inactive)
Cc1cc(=O)n2nc(-c3ccccc3)sc2n1	563	-1.1% (inactive)
CC(=O)OCCNc1cc(N2CCN(C)CC2)c2noc3c2c1C(=O)c1ccccc1-3	746	1.6% (inactive)
N#Cc1c(NCc2ccccc2)ccnc1NCc1cccnc1	720	2.9% (inactive)
CCCCc1c(O)nc(N2CCN(Cc3ccccc3)CC2)[nH]c1=O	402	-2.5% (inactive)
N#CC1=C(N)N(c2ccc(Oc3ccccc3)cc2)C(=O)C1	546	-3.8% (inactive)
CCc1ccccc1NC(=O)CCc1nc(-c2ccc(C)cc2)no1	415	-1% (inactive)
c1ccc(OCCCn2nnc(-c3cccnc3)n2)cc1	340	0.3% (inactive)
COc1ccc(Cl)cc1N1CC(c2nc3ccccc3[nH]2)CC1=O (stereo not given)	542	1.4% (inactive)
CC1(C)NC(=O)N(CC(O)COc2cccc(F)c2)C1=O (stereo not given)	690	-1.1% (inactive)
Cc1c(C(=O)OCc2ccccc2)[nH]c2c1C(=O)CC(c1ccco1)C2 (stereo not given)	721	12.7% (inactive)
CCOC(=O)c1sc(NC(=O)CSc2nnc(-c3ccc(OC)cc3)n2CCOC)nc1C	633	12.1% (inactive)

SMILES	cell count	inhibition
COc1ccc(Cn2nnnc2C(c2cccnc2)N2CCN(c3ccc(O)cc3)CC2)cc1 (stereo not given)	682	-7.2% (inactive)
CCOC(=O)Cn1c(CN(C)Cc2ccccc2)nc2c1c(=O)n(C)c(=O)n2C	241	6.8% (inactive)
CNC(=O)CSc1nnc(-c2ccc(S(=O)(=O)N3CCCC3)cc2)n1-c1cccc(C)c1C	643	-2.4% (inactive)
O=C(COC(=O)CSc1nnc(-c2ccc(Cl)cc2)o1)NCc1ccc2c(c1)OCO2	517	-2.4% (inactive)
CC(C)(C)n1ncc2c(=O)n(CC(=O)NCc3ccc(F)cc3)cnc21	403	9.3% (inactive)
CC1CCN(S(=O)(=O)c2cccc(C(=O)Nc3ccccn3)c2)CC1	338	-4.3% (inactive)
CCOC(=O)c1cc2c(=O)n3ccccc3nc2n(CC2CCCO2)c1=NC(C)=O (stereo not given)	617	3.1% (inactive)
CCOC(=O)c1[nH]c(C)c(C(=O)N2CCN(C(=O)c3ccco3)CC2)c1C	780	-13.4% (inactive)
CCN(CC)S(=O)(=O)c1ccc(NC(=O)Cn2cnc3ccccc3c2=O)cc1	321	-1.8% (inactive)
CCOC(=O)c1c(C)[nH]c(C(=O)COC(=O)c2ccc(F)c(S(=O)(=O)N3CCOCC3)c2)c1C	376	4.8% (inactive)
O=C(CN1CCN(c2ncccn2)CC1)Nc1ccccc1-n1cccc1	327	13.4% (inactive)
CCOC(=O)Cn1c(=O)c(-c2ccccc2N)nc2ccccc21	620	-1.8% (inactive)
CCCOc1ccc(NC2=CC(=O)CC(C)(C)C2)cc1	342	3.8% (inactive)
CCOC(=O)C1(CC)NC(c2cccc(F)c2)C2C(=O)N(CC)C(=O)C21 (stereo not given)	567	-7.7% (inactive)
CCC(C)NC(=O)CC1Oc2ccc(C)cc2NC1=O (stereo not given)	585	-2% (inactive)
O=C(NCC(=O)N(c1cnc2ccccc2c1)C(C(=O)NC1CCCC1)c1ccncc1)c1ccco1 (stereo not given)	501	-7.1% (inactive)
O=C(Nc1cccc2ccccc12)N1CCN(c2ccccc2)CC1	767	-6.4% (inactive)
CC(C)(C)Nc1nc(NC(C)(C)C)nc(-n2ccnc2)n1	194	-0.8% (inactive)
Nc1nnnn1NCc1cccc(OCc2ccccc2)c1	582	-9.5% (inactive)
O=C(COC(=O)C1CC(=O)N(c2ccccc2)C1)c1ccccc1 (stereo not given)	603	2.4% (inactive)

Test: inhibitors of mutant huntingtin aggregation, primary screen, imaging, exon1htt(103Q)mCFP cells, high-content imaging (AID 483);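 note: compound exposure lasted 3 days before fixation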;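 for nuclei count: percent of the per-plate median nuclei count of sample wells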
Settings: exon1htt(103Q)mCFP cell line, aggregate imaging, at 2 µM; inhibition of aggregation: stronger effect = higher value; nuclei count: measured here: cell count, toxicity

SMILES	nuclei count [%]	inhibition of aggregation
Cc1ccc(C(=O)NC(Cc2c[nH]c3ccccc23)C(=O)O)o1 (stereo not given)	110	-3.1% (inactive)
N/C(=N/O)c1nc(N2CCCC2)nc(N(c2ccccc2)c2ccccc2)n1	90.7	-18.1% (inactive)
COC(=O)c1nnn(-c2ccccc2)c1N	92	19% (inactive)
CCOC(=O)c1cc2c(=O)n3cccc(C)c3nc2n(CC2CCCO2)c1=NC(C)=O (stereo not given)	117	-1.4% (inactive)
CCOC(=O)Nc1cc(OC)c(OC)cc1Cc1nccc2cc(OC)c(OC)cc12	111	-1.2% (inactive)
CCN(CC)S(=O)(=O)c1ccc(Br)c(OC)c1	100	-7.1% (inactive)
CCOc1ccc2nc(SCc3ccc(C(=O)OC)o3)[nH]c2c1	96.5	16.9% (inactive)
Nc1nc2n(n1)C(c1cccc(Br)c1)CC(c1ccc(F)cc1)N2 (stereo not given)	110	9.7% (inactive)
CCc1[nH]nc2c1C1(CCN(C(=O)OCc3ccccc3)CC1)C(C#N)=C(N)O2	114	12.7% (inactive)
Cc1cc(=O)n2nc(-c3ccccc3)sc2n1	106	-4.1% (inactive)
CC(=O)OCCNc1cc(N2CCN(C)CC2)c2noc3c2c1C(=O)c1ccccc1-3	114	-43.5% (inactive)
N#Cc1c(NCc2ccccc2)ccnc1NCc1cccnc1	104	-8.3% (inactive)
CCCCc1c(O)nc(N2CCN(Cc3ccccc3)CC2)[nH]c1=O	97.1	9.1% (inactive)
N#CC1=C(N)N(c2ccc(Oc3ccccc3)cc2)C(=O)C1	119	-0.2% (inactive)
CCc1ccccc1NC(=O)CCc1nc(-c2ccc(C)cc2)no1	103	-4% (inactive)
c1ccc(OCCCn2nnc(-c3cccnc3)n2)cc1	95.2	12.8% (inactive)
COc1ccc(Cl)cc1N1CC(c2nc3ccccc3[nH]2)CC1=O (stereo not given)	114	2% (inactive)
CC1(C)NC(=O)N(CC(O)COc2cccc(F)c2)C1=O (stereo not given)	72.2	8.4% (inactive)
Cc1c(C(=O)OCc2ccccc2)[nH]c2c1C(=O)CC(c1ccco1)C2 (stereo not given)	3.7	-170% (inactive)
CCOC(=O)c1sc(NC(=O)CSc2nnc(-c3ccc(OC)cc3)n2CCOC)nc1C	88.1	12.9% (inactive)

SMILES	nuclei count [%]	inhibition of aggregation
COc1ccc(Cn2nnnc2C(c2cccnc2)N2CCN(c3ccc(O)cc3)CC2)cc1 (stereo not given)	92.7	-1.9% (inactive)
CCOC(=O)Cn1c(CN(C)Cc2ccccc2)nc2c1c(=O)n(C)c(=O)n2C	92.6	6.2% (inactive)
CNC(=O)CSc1nnc(-c2ccc(S(=O)(=O)N3CCCC3)cc2)n1-c1cccc(C)c1C	108	-15.2% (inactive)
O=C(COC(=O)CSc1nnc(-c2ccc(Cl)cc2)o1)NCc1ccc2c(c1)OCO2	123	4.7% (inactive)
CC(C)(C)n1ncc2c(=O)n(CC(=O)NCc3ccc(F)cc3)cnc21	95.8	14.9% (inactive)
CC1CCN(S(=O)(=O)c2cccc(C(=O)Nc3ccccn3)c2)CC1	78	26.3% (inactive)
CCOC(=O)c1cc2c(=O)n3ccccc3nc2n(CC2CCCO2)c1=NC(C)=O (stereo not given)	86.7	18.5% (inactive)
CCOC(=O)c1[nH]c(C)c(C(=O)N2CCN(C(=O)c3ccco3)CC2)c1C	110	2.2% (inactive)
CCN(CC)S(=O)(=O)c1ccc(NC(=O)Cn2cnc3ccccc3c2=O)cc1	96	15.7% (inactive)
CCOC(=O)c1c(C)[nH]c(C(=O)COC(=O)c2ccc(F)c(S(=O)(=O)N3CCOCC3)c2)c1C	6.6	-173% (inactive)
O=C(CN1CCN(c2ncccn2)CC1)Nc1ccccc1-n1cccc1	81.3	16% (inactive)
CCOC(=O)Cn1c(=O)c(-c2ccccc2N)nc2ccccc21	124	2.1% (inactive)
CCCOc1ccc(NC2=CC(=O)CC(C)(C)C2)cc1	119	-7.1% (inactive)
CCOC(=O)C1(CC)NC(c2cccc(F)c2)C2C(=O)N(CC)C(=O)C21 (stereo not given)	93.8	21.4% (inactive)
CCC(C)NC(=O)CC1Oc2ccc(C)cc2NC1=O (stereo not given)	100	9.7% (inactive)
O=C(NCC(=O)N(c1cnc2ccccc2c1)C(C(=O)NC1CCCC1)c1ccncc1)c1ccco1 (stereo not given)	102	-3.6% (inactive)
O=C(Nc1cccc2ccccc12)N1CCN(c2ccccc2)CC1	94.9	26.6% (inactive)
CC(C)(C)Nc1nc(NC(C)(C)C)nc(-n2ccnc2)n1	81.5	-0.1% (inactive)
Nc1nnnn1NCc1cccc(OCc2ccccc2)c1	64.2	11.2% (inactive)
O=C(COC(=O)C1CC(=O)N(c2ccccc2)C1)c1ccccc1 (stereo not given)	99.9	-21% (inactive)
